The values that follow come from PubChem BioAssay (Tox21).

Where “and” joins values, the source holds several entries; their conditions need not be identical. Identical values can stand only once. Results filed as inconclusive are left out. More than one record can exist for a structure, and the calls need not agree. Calls of active or inactive are those of the source. Unless noted, calls follow the shape of the dose curve; as a rule, active = well fitted curve in the direction sought with a large enough effect in the repeat runs; inconclusive = weak or mixed curves; inactive = no such curve, though single readings can be large; an effect the other way counts as inactive or inconclusive.

The target in experiment [1] is Progesterone receptor (Homo sapiens) (UniProt P06401). The experiment can be described thus: qHTS assay to identify small molecule agonists of the progesterone receptor (PR) signaling pathway (AID 1346784; calls by dose curve; also: nearly all actives have a fitted effect of over 30% in size). An outline of the steps:
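Fluorescence from LiveBLAzer B/G FRET substrate cleavage (2 hr, RT) reported PR activation in PR-UAS-bla HEK 293T cells treated 16 hr at 37C/5% CO2 with compounds; medium contained 2% charcoal-stripped FBS.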
(In general: In qHTS, concentration-response curves come from the screen itself.)

Experiment [2] in a line: qHTS assay to identify small molecule antagonists of the progesterone receptor (PR) signaling pathway - cell viability counter screen (AID 1346798). Also: nearly all actives have a fitted effect of over 50% in size. Also: potency is read from the fitted curve at half-maximal effect. An outline of the steps:
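CellTiter-Glo luminescence; PR-UAS-bla HEK293T, 3,000 cells/well; compound + R5020, 16 hr, 37C/5% CO2; 30 min RT before read.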

The nature of experiment [3]: qHTS assay to identify small molecule agonists of the progesterone receptor (PR) signaling pathway - cell viability counter screen (AID 1346799; calls by dose curve; also: nearly all actives have a fitted effect of over 45% in size; also: potency is read from the fitted curve at half-maximal effect). An outline of the steps: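 In parallel with the beta-lactamase readout, cytotoxicity toward PR-UAS-bla HEK293T cells was measured by CellTiter-Glo luminescence following 16 hr compound incubation in 2% charcoal-stripped FBS medium.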

A short description of experiment [4]: qHTS assay to identify small molecule antagonists of the TGF-beta/Smad signaling pathway - cell viability counter screen (AID 1346824). Also: nearly all actives have a fitted effect of over 50% in size. In short, it runs like this:
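Cytotoxicity counter-screen run in the same wells as the beta-lactamase Smad reporter read: CellTiter-Glo luminescence after 30 min at room temperature. HEK 293T SBE-bla cells had 5 hr compound exposure at 37 C with TGF-beta1 (0.25 ng/mL stock).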

Experiment [5] in a line: qHTS assay to identify small molecule agonists of the TGF-beta/Smad signaling pathway - cell viability counter screen (AID 1346829). Also: top concentration of the series differs between compounds; nearly all actives have a fitted effect of over 45% in size. In short, it runs like this:
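Cytotoxicity counter screen: CellTiter-Glo luminescence (30 min, room temperature) measured in the SBE-bla HEK 293T reporter wells after 5 hr compound treatment at 37 C and the 2 hr substrate step.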

Experiment [6] can be described thus: Human pregnane X receptor (PXR) small molecule agonists, qHTS cell viability counter screen (AID 1346977). Also: nearly all actives have a fitted effect of over 50% in size. Also: potency is read from the fitted curve at half-maximal effect. An outline of the steps: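 Viability counter screen: CellTiter-Fluor signal in PXR-Luc HepG2 cells, 24hr compound exposure, 37C, 5% CO2.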
Experiment [7] in a line: Caspase-3/7 induction in CHO-K1 cells by small molecules, qHTS cell viability counter screen (AID 1346979). Also: nearly all actives have a fitted effect of over 35% in size. Also: potency is read from the fitted curve at half-maximal effect. In short, it runs like this: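 Viability readout by fluorescence (CellTiter-Fluor) on wild-type CHO-K1 cells exposed for 16hr at 37C and 5% CO2 to compounds delivered in DMSO; reagent incubated 1hr before reading.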
Experiment [8] in a line: Caspase-3/7 induction in CHO-K1 cells by small molecules, qHTS assay (AID 1346980). Also: nearly all actives have a fitted effect of over 15% in size. In short, it runs like this: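 Luminescent Caspase-Glo 3/7 read (30min, room temperature) quantified apoptosis induction. Cells were wild-type CHO-K1, treated with compound for 17hr at 37 C and 5% CO2.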
Experiment [9] deals with Cytochrome P450 2C19 (Homo sapiens) (UniProt P33261). The experiment can be described thus: Cytochrome P450 Family 2 Subfamily C Member 19 (CYP2C19) small molecule antagonists: luciferase reporter qHTS assay (AID 1671197). Also: nearly all actives have a fitted effect of over 65% in size. Also: potency is read from the fitted curve at half-maximal effect. In short, it runs like this:
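Luminescent readout of CYP2C19 activity: luciferin product detected 20 min after adding detection reagent. Before that, compound and enzyme-substrate mix preincubated 10 min at room temperature; NADPH-regenerating system started a 1 h, 37C reaction. Ketoconazole as positive control.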

Experiment [10] can be described thus: Caspase-3/7 induction in HepG2 cells by small molecules, qHTS assay (AID 1346978). Also: nearly all actives have a fitted effect of over 15% in size. Also: potency is read from the fitted curve at half-maximal effect. In short, it runs like this: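 Caspase-3/7 induction was measured by Caspase-Glo 3/7 luminescence (30 min, room temperature) after a 17 hr compound exposure of wild-type HepG2 cells seeded at 2,000 per well and pre-incubated 5 hr.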
A short description of experiment [11]: Caspase-3/7 induction in HepG2 cells by small molecules, qHTS cell viability counter screen (AID 1346981). Also: nearly all actives have a fitted effect of over 30% in size. Also: potency is read from the fitted curve at half-maximal effect. An outline of the steps:
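The parent HepG2 line is plated at 2,000 cells per well and rested 5 hr before compound pinning from DMSO stocks. Following a 16-hr treatment at 37 C, a fluorogenic live-cell substrate (CellTiter-Fluor) reports viability after 1 hr.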

The target of experiment [12] is Cytochrome P450 2D6 (Homo sapiens) (UniProt P10635). The experiment can be described thus: Cytochrome P450 Family 2 Subfamily D Member 6 (CYP2D6) small molecule antagonists: luciferase reporter qHTS assay (AID 1671196). Also: nearly all actives have a fitted effect of over 50% in size. Also: potency is read from the fitted curve at half-maximal effect. In short, it runs like this: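 Quantitative HTS of Tox21 chemicals against CYP2D6 using a luminescent proluciferin substrate. After NADPH addition, 1 h room-temperature reaction; luminescence recorded 20 min post detection reagent.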
For orientation: In a reporter assay the amount or activity of a reporter protein is the signal.

The nature of experiment [13]: qHTS assay to identify small molecule agonists of the TGF-beta/Smad signaling pathway (AID 1346859; active = well fitted activation curve with a large enough effect in the signal ratio in the repeat runs, not every such curve was filed as active; the % refers to the signal ratio; also: series mostly up to about 77 µM). In short, it runs like this: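 After overnight seeding, SBE-bla HEK 293T cells are dosed with compounds in DMSO and kept 5 hr at 37 C, 5% CO2. LiveBLAzer-type FRET substrate is then applied for 2 hr at room temperature.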
Experiment [14] addresses Thyrotropin-releasing hormone receptor (Homo sapiens) (UniProt P34981). The experiment can be described thus: qHTS assay to identify small molecule antagonists of the thyrotropin-releasing hormone receptor (TRHR) signaling pathway (AID 1346877; active = well fitted inhibition curve with a large enough effect in the repeat runs, not every such curve was filed as active; also: series mostly up to about 51 µM). In short, it runs like this: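 Human TRHR in HEK293 cells; inhibition of the intracellular calcium rise triggered by 1 nM TRH was followed by fluorescence over 3 min. Compounds were run at 15 concentrations, three replicates each.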

Experiment [15] shares this target. The experiment is described as follows: qHTS assay to identify small molecule agonists of the thyrotropin-releasing hormone receptor (TRHR) signaling pathway (AID 1346891; calls by dose curve; also: potency is read from the fitted curve at half-maximal effect;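 as to activation: HEK293 cells expressing TRHR with calcium dye readout; series mostly up to about 58 µM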). In short, it runs like this:
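Compounds were tested as agonists at 15 concentrations, in triplicate, on TRHR-Hek293 cells; calcium-sensitive dye fluorescence was recorded for 3 min following addition.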

Experiment [16] addresses Nuclear receptor subfamily 1 group I member 2 (Homo sapiens) (UniProt O75469). The experiment is described as follows: Human pregnane X receptor (PXR) small molecule agonists, qHTS assay (AID 1346982). Also: nearly all actives have a fitted effect of over 35% in size. In short, it runs like this: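 After plating in 5% charcoal-stripped FBS and a 5 hr rest, PXR-Luc HepG2 cells received compounds in DMSO. Following 24 hr at 37 C, ONE-Glo was added and light output read.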

Experiment [17] deals with Nuclear receptor subfamily 1 group I member 2 (Rattus norvegicus) (UniProt Q9R1A7). The experiment can be described thus: Rat pregnane X receptor (rPXR) activation by small molecules, qHTS assay (AID 1346983). Also: nearly all actives have a fitted effect of over 20% in size. To be noted: rPXR luciferase reporter cells, One-Glo luminescence, 24 h; max activation: stronger effect = higher value. In short, it runs like this:
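Luminescent readout (One-Glo luciferase, 30 min room temperature) followed 24 hr compound treatment at 37 C of rPXR cells plated 2,000 per well and preincubated 5hr; qHTS format with compounds delivered in DMSO.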

Experiment [18] has as its target Nuclear receptor subfamily 1 group I member 2 (Homo sapiens) (UniProt O75469). The experiment is described as follows: CYP3A4 induction through human pregnane X receptor (PXR) by small molecules, qHTS assay (AID 1346984). Also: nearly all actives have a fitted effect of over 40% in size. Also: potency is read from the fitted curve at half-maximal effect. In short, it runs like this: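 Human PXR activation is tracked via CYP3A4 promoter-luciferase in DPX-2 (HepG2) cells. Compounds treat cells for 24hr at 37C, and luminescence is read after One-Glo.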

For experiment [19] the target is unchanged. The experiment can be described thus: Human pregnane X receptor (PXR) activation by small molecules, qHTS assay (AID 1346985). Also: nearly all actives have a fitted effect of over 40% in size. In short, it runs like this: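 DPX-2 cells (HepG2 co-transfected with a PXR response element and a CYP3A4-promoter luciferase construct) were seeded at 2,000 per well, rested 5 hr at 37C, then exposed to DMSO-dissolved compounds for 24 hr. Activation was read as luciferase luminescence.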
% is scaled to controls: 0 for no effect and ±100 for the full control effect.

Cytochrome P450 2C19 (Homo sapiens), sequence (P33261 whole entry, looked up): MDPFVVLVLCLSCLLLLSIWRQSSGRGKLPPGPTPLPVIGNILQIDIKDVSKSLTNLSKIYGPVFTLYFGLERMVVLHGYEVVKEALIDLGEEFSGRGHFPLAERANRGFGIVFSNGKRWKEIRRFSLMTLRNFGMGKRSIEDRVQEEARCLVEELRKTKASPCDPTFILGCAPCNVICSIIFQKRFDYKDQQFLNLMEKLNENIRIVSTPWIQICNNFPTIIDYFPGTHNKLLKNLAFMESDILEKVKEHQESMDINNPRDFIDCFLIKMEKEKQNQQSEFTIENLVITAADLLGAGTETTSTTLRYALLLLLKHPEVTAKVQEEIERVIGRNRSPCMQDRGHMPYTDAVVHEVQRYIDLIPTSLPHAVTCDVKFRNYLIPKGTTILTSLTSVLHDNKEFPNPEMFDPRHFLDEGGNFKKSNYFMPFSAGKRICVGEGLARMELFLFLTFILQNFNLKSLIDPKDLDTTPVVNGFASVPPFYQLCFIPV
Nuclear receptor subfamily 1 group I member 2 (Rattus norvegicus), sequence (Q9R1A7 whole entry, looked up): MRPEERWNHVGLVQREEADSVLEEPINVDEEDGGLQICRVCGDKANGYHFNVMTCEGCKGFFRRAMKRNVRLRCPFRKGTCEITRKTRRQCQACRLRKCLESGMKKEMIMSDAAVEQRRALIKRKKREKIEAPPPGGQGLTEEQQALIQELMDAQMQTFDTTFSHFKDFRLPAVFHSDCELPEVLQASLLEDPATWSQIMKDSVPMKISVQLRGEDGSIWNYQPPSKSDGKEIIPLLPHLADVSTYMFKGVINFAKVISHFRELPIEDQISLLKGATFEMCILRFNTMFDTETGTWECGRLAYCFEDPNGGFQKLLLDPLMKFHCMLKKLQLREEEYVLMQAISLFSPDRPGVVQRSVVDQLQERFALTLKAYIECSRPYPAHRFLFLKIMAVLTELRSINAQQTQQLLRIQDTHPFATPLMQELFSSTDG
Progesterone receptor (Homo sapiens), sequence (P06401 whole entry, looked up): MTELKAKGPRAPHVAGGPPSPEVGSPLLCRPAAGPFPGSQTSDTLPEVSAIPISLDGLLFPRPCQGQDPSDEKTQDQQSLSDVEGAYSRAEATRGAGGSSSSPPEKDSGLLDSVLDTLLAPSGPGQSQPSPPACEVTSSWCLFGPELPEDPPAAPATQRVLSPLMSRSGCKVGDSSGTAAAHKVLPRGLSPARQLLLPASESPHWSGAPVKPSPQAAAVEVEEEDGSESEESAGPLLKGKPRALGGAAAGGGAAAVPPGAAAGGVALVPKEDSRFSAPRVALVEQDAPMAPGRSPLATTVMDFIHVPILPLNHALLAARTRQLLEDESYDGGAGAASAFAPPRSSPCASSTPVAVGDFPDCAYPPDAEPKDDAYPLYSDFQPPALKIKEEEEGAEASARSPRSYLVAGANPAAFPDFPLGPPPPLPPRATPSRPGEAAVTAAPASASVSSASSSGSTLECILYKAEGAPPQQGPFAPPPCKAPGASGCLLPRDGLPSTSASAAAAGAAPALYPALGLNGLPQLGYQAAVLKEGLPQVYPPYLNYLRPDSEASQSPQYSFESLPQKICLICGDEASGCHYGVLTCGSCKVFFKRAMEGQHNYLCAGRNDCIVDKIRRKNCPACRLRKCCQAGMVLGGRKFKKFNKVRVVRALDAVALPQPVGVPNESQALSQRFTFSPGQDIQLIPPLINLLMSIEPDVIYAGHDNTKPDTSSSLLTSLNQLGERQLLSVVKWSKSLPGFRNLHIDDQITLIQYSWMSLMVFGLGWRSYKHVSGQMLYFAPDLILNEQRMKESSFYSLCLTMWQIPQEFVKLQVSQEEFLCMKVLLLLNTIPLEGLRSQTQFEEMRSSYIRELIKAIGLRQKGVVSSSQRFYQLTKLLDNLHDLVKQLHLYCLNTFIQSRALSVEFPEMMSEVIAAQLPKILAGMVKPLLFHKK
Thyrotropin-releasing hormone receptor (Homo sapiens), sequence (P34981 whole entry, looked up): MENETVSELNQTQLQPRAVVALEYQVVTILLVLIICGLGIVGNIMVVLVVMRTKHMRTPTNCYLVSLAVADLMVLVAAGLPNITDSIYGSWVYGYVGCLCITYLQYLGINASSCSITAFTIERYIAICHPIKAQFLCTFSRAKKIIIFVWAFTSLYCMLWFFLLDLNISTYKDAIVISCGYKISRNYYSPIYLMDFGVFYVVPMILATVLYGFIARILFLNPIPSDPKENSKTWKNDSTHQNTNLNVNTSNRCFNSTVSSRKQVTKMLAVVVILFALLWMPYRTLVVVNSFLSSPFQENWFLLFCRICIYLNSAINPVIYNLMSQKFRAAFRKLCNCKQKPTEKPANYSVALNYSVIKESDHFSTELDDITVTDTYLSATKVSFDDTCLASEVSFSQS
Cytochrome P450 2D6 (Homo sapiens), sequence (P10635 whole entry, looked up): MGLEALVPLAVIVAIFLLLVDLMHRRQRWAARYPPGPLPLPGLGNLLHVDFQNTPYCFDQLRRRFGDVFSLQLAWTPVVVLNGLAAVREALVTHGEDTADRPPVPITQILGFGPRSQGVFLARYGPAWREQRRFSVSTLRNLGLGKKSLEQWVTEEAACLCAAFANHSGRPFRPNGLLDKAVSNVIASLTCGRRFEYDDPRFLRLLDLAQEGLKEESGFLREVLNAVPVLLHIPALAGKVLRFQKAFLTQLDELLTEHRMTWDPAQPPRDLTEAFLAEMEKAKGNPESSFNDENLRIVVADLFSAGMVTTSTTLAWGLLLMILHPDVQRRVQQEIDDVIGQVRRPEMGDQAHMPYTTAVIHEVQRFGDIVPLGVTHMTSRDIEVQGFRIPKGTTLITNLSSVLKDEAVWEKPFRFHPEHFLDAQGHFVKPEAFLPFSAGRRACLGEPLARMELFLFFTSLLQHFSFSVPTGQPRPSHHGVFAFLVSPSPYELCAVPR
Nuclear receptor subfamily 1 group I member 2 (Homo sapiens), sequence (O75469 whole entry, looked up): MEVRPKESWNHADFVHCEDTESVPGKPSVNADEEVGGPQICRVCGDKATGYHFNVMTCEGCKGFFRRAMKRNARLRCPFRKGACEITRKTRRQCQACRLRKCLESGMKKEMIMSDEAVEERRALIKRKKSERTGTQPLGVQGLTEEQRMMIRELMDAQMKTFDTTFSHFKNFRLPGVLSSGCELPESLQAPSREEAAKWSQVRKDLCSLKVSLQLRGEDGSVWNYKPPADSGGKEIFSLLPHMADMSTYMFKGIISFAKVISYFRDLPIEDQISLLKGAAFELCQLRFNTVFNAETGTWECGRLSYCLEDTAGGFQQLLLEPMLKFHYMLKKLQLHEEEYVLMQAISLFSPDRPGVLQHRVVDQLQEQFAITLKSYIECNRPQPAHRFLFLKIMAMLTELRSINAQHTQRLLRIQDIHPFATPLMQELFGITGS

For the molecule `COc1ccc(OC(F)(F)F)cc1CN[C@H]1CCCN[C@H]1c1ccccc1`, the Potency result in [1], in experiment [4], in experiment [5] and in experiment [8] was “inactive” in each case. Moreover, the Potency in experiment [2] is 30.6 µM (active); in [3], 24.3 µM (active); in experiment [6] it was 54.5 µM (active); in [7] it was 61.1 µM (active); in experiment [9] it was 79.6 µM (active).

With `COc1ccc2cc(S(=O)(=O)N[C@H](CC(=O)N[C@H](Cc3ccc(CN4[C@H](C)CCC[C@@H]4C)cc3)C(=O)N(C)C(C)C)c3ccc4c(c3)OCO4)ccc2c1`, the Potency entry in [1] and in experiment [8] was “inactive” in each case. The Potency in [3] was 29 µM (active); in [6], 13 µM (active); in [10], 57.9 µM (active); in [11], 29 µM (active); in experiment [12] it was 169 nM (active).

Consider `CN1CCc2cccc3c2[C@H]1Cc1ccc(O)c(O)c1-3`, for which the Potency result in [1], in experiment [2], in [4], in experiment [5], in experiment [14] and in experiment [15] was “inactive” in each case. For the same molecule, the Potency entry in experiment [10], in [8], in experiment [16] and in experiment [9] was “inactive” in each case. The result in [13] and in [19] was inactive. The Potency in [6] is 43.7 µM (active) and 18.1 µM (active) and 29.8 µM (active); in [11], 61.8 µM (active) and 25.6 µM (active); in [18], 6.31 µM (active); in experiment [12] it was 45.3 µM (active) and 11.8 µM (active) and 38.9 µM (active). Moreover, the max activation in experiment [17] is 9.82% (inactive).

Consider `CC(O)(P(=O)(O)O)P(=O)(O)O`, for which the Potency entry in experiment [2], in experiment [3], in [4], in experiment [5], in experiment [14] and in [15] was “inactive” each time. Moreover, the Potency entry in experiment [6], in experiment [10], in [7], in [8], in experiment [11] and in experiment [18] was “inactive” in each case. The Potency result in experiment [12] and in [9] was “inactive” in each case. In addition, the outcome in experiment [13] and in experiment [19] was inactive. In experiment [17], the max activation was -1.65% (inactive).

Turning to `CC(=O)CCC(=O)O`, the Potency entry in experiment [2], in experiment [3], in [4], in [5], in experiment [6] and in [10] was “inactive” throughout. Moreover, the Potency result in [8], in experiment [11], in experiment [18], in experiment [12] and in experiment [9] was “inactive” each time. For the same molecule, the call in experiment [13] and in experiment [19] was inactive. For the same molecule, the max activation in experiment [17] is -1.2% (inactive).

In the case of `NS(=O)(=O)O`, the Potency result in experiment [1], in [2], in experiment [3], in [4], in experiment [5] and in experiment [6] was “inactive” throughout. Also, the Potency result in [10], in experiment [8], in [11] and in [12] was “inactive” each time. The molecule was classed as inactive in experiment [13]. The Potency in [9] is 73.7 µM (active) and inactive.

As for `Nc1ccc([N+](=O)[O-])cc1O`, the Potency result in experiment [5], in [10] and in experiment [8] was “inactive” throughout. Besides, the molecule was called inactive in [13]. The Potency in [6] is 30.6 µM (active); in [7], 40.9 µM (active); in [11], 48.6 µM (active); in experiment [9] it was 6.33 µM (active).

Turning to `C1=CC2C3C=CC(C3)C2C1` (stereo not given), the Potency entry in experiment [1], in [2], in [4], in experiment [5], in experiment [6] and in experiment [10] was “inactive” in each case. Also, the Potency entry in experiment [7], in experiment [8], in [11] and in experiment [9] was “inactive” throughout. For the same molecule, the result in [13] was inactive. For the same molecule, the Potency in experiment [15] was 34.1 µM (active); in experiment [12], 6990 nM (active).

With `COc1ccc(C(Cl)=C(c2ccc(OC)cc2)c2ccc(OC)cc2)cc1`, the Potency result in [1], in [2], in [4], in experiment [5], in experiment [14] and in experiment [15] was “inactive” throughout. In addition, the Potency entry in experiment [6], in experiment [10], in experiment [7], in experiment [8], in experiment [11] and in experiment [12] was “inactive” each time. Further, in experiment [13], the outcome was inactive. Besides, the Potency in experiment [9] was 7.93 µM (active) and 12.6 µM (active) and 4.36 µM (active).

As to `CCCC[P+](CCCC)(CCCC)CCCC`, the Potency result in experiment [1], in experiment [2], in experiment [3], in experiment [4], in experiment [5] and in experiment [6] was “inactive” each time. The Potency entry in [10], in experiment [8] and in [11] was “inactive” each time.
